Laboratory results reported in PubChem BioAssay AID720700 (The Scripps Research Institute Molecular Screening Center, 2013).
Hit rate of the full screen: of about 370,000 compounds, about 3,100 (0.84%) were called active. The sample holds actives, similar compounds and a random draw of the others, so the mix is not that of the screen. Values without a mark were called inactive. No stated cut-off is given here; in the data, active means inhibition above about 9.5%; inactive means the rest.

These molecules were tested against 1-phosphatidylinositol 4,5-bisphosphate phosphodiesterase gamma-1 (Homo sapiens) (UniProt P19174) (assay: blockers of human PLCG1 activity – biochemical, fluorescence, purified enzyme, primary screen (AID 720700)). Settings: purified PLC-gamma1, fluorogenic substrate, at 12.2 µM, hits give high values.
1-phosphatidylinositol 4,5-bisphosphate phosphodiesterase gamma-1 (Homo sapiens), sequence (P19174 whole entry, looked up): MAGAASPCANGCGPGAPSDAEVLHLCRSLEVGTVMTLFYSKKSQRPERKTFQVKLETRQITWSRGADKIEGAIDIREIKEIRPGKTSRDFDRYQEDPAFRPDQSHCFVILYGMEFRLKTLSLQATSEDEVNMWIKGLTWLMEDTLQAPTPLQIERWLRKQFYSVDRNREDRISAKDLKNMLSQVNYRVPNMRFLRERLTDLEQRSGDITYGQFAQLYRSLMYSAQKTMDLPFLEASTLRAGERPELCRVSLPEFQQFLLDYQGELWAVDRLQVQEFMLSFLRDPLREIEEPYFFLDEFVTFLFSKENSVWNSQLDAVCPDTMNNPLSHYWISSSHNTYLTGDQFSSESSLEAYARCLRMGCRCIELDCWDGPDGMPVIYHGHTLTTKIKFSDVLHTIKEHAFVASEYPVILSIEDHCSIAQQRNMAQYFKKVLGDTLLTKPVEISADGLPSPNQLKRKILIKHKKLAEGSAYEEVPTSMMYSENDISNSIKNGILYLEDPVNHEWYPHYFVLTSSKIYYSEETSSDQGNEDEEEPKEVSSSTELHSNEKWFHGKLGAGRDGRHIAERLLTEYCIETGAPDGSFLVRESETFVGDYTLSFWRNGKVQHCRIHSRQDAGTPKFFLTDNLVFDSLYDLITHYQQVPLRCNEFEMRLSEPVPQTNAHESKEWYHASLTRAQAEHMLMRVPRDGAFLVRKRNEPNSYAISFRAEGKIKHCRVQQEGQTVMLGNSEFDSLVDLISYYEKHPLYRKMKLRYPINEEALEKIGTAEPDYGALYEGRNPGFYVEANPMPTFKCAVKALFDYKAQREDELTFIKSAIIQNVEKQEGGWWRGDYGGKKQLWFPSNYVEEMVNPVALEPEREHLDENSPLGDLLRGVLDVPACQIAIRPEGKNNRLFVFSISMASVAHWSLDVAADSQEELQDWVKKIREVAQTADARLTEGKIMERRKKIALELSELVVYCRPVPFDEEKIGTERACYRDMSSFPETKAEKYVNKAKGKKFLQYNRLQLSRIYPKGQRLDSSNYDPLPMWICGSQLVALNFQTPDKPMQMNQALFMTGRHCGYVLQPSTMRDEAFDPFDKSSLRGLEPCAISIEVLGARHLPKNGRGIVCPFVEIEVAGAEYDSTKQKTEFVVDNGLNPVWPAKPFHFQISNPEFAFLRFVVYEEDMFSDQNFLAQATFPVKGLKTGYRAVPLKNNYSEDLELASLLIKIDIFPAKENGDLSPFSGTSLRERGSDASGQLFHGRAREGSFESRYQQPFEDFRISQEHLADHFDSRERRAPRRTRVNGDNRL

Going from O=C(NCc1cccs1)C1CCN(S(=O)(=O)c2ccccc2[N+](=O)[O-])CC1 to O=C(NCc1ccco1)C1CCCN(S(=O)(=O)c2ccc(Cl)s2)C1 (centres undefined), the inhibition falls from 3.22% to 2.2%.

Compared with c1coc(CCNc2ncnc3ccc(-c4ccc5c(c4)OCO5)cc23)c1, Cc1ccc(-c2csc(N(Cc3ccco3)C(=O)c3cccs3)n2)cc1 is higher in inhibition: -114% for the first, 0.51% for the second.

Compared with CCCc1nc2oc3c(OCC)ncnc3c2c2c1COC(C)(C)C2, CC1(C)Cc2nc3sc4c(SCC(=O)NC(c5ccccc5)c5ccccc5)ncnc4c3cc2CO1 is lower in inhibition: 2.49% for the first, -1.56% for the second.

Compared with COC(=O)C1CN(Cc2ccc(F)cc2)CCS(=O)(=O)N1Cc1ccc(Cl)cc1 (centres undefined), Cc1ccc(Cn2cc(CN3[C@@H](CC(C)C)COc4ccc(Cl)cc4S3(=O)=O)nn2)cc1 is higher in inhibition: -0.52% for the first, 1.86% for the second.

First: C=CCN1C(=O)[C@@H](CC(=O)NCC2CCCCC2)[C@]2(C(=O)OC)CCCCC=C12
Second: CCOC(=O)[C@]12CCCC3=C1N(CCC3)C(=O)[C@@H](CC(=O)NCC13CC4CC(CC(C4)C1)C3)C2
The inhibition of the first is lower: -0.08% for the first, 0.85% for the second.

First: CC(C)CSc1nnc(-c2cccnc2)n1Cc1ccccc1
Second: CC(C)CNc1cccc2c1S(=O)(=O)N(Cc1cn(Cc3ccccc3C(F)(F)F)nn1)Cc1ccccc1O2
The inhibition of the first is higher: 0.54% for the first, -4.63% for the second.

Going from COc1ccnc(NC(=S)N2CCN(c3ncc(C(F)(F)F)cc3Cl)CC2)c1 to COc1ccc2[nH]c3c(c2c1)CCN1C(=O)C(CC(=O)NCCc2ccccn2)C[C@H](C(=O)N2CCOCC2)[C@@]31C (some centres undefined), the inhibition falls from 4.36% to 0.01%.

Compared with O=C(Nc1cccc(Cl)c1)OC1CC2CC1[C@H]1CCCCN1[C@H]2Cc1ccccc1 (some centres undefined), O=C(Nc1cc(Cl)cc(Cl)c1)OCCN1CCCC12CCC(c1ccccc1)CC2 (centres undefined) is higher in inhibition: -19.3% for the first, -0.68% for the second.

Compared with O=C1N[C@H](Cc2c[nH]c3ccccc23)COC(=O)[C@H](Cc2ccc(F)cc2)C/C=C\C[C@H]1CC(=O)N(CCO)Cc1ccccc1, O=C1NC[C@@H](c2ccccc2)OC(=O)[C@H](Cc2ccc(F)cc2)CC/C=C/C[C@H]1CC(=O)N(CCO)Cc1ccccc1 is lower in inhibition: 1.6% for the first, -0.18% for the second.

Going from O=C(Nc1nc2ccc(Cl)cc2s1)c1cc(-c2ccc(Cl)cc2)nc2ccccc12 to COc1ccc(-n2c(SCC(=O)Nc3ccc(C)c(Cl)c3)nc3ccccc3c2=O)cc1, the inhibition falls from 6.56% to 5.06%.

First: COc1ccc(Cn2ccc3ccc(-c4ccc5ccn(Cc6ccccc6C)c5c4)cc32)cc1
Second: CCOc1ccc(N(CC(=O)Nc2c(C)n(C)n(-c3ccccc3)c2=O)S(=O)(=O)c2ccc(Cl)s2)cc1
The inhibition of the first is lower: -65% for the first, 1.1% for the second.

Going from O=S1(=O)c2c(cccc2N2CC[C@H](O)C2)O[C@@H]2CCN1C2 to CN[C@H]1C[C@H]2c3cc(N4CCOCC4)ccc3CCN2C[C@H]1[C@H](C)O, the inhibition falls from -2.5% to -7.18%.

First: CCOC(=O)C1CCN(C(=O)c2cccc(S(=O)(=O)N(CC)c3ccccc3)c2)CC1
Second: CCN1CCN(C(=O)c2ccccc2N(C)S(=O)(=O)c2ccc(C)cc2)CC1
The inhibition of the first is lower: 1.63% for the first, 2.78% for the second.

First: O=C(CSc1nc2ccccc2n1Cc1ccccc1Cl)N/N=C\c1c[nH]c2ccccc12
Second: O=C1CC[C@@H](COc2ccc3[nH]cc(-c4ccccc4)c3c2-c2ccccc2)N1
The inhibition of the first is higher: 1.37% for the first, -12.8% for the second.

Compared with Cc1cccc(NC(=S)N(CCN(C)C)C(C)c2ccco2)c1 (centres undefined), Cc1ccc(CSc2nnc(SCC(=O)NN=Cc3cc(Br)ccc3F)s2)cc1 is higher in inhibition: -0.2% for the first, 1.18% for the second.

Compared with Nc1[nH]c(/C=C2/CCCCC2n2[nH]c(=O)n(-c3ccccc3)c2=O)c(Cc2ccccc2)[n+]1Cc1ccccc1 (centres undefined), CC[C@@H](CCC(=O)N(c1ccccc1)c1ccccc1)C1CC1 is higher in inhibition: -3.57% for the first, -1.13% for the second.

Going from COC(=O)[C@]12C[C@H](CC(=O)NCc3cccs3)C(=O)N(CCc3ccc(OC)c(OC)c3)C1=C[C@H](C(C)C)O[C@@H]2C1CC1 to CC[C@]12c3[nH]c4ccc(Cl)cc4c3CCN1C(=O)[C@@H](CC(=O)NCCN1CCOCC1)C[C@@H]2C(=O)N1CCN(C(=O)C2CC2)CC1, the inhibition rises from 0.22% to 0.47%.

First: Nn1c(SCC(=O)Nc2ccc(S(N)(=O)=O)cc2)nnc1-c1n[nH]c2c1CCC2
Second: CN(C)S(=O)(=O)c1cccc(C(=O)OCC(=O)N2CCCC2=O)c1
The inhibition of the first is higher: 3.04% for the first, 1.6% for the second.

Compared with COc1ccc(N2CC(C(=O)N[C@@H](C)C(=O)N3CCCCC3)CC2=O)cc1 (some centres undefined), CCCC(C)c1nnc(NC(=O)C2CC(=O)N(c3ccc(OCC)cc3)C2)s1 (centres undefined) is higher in inhibition: -2.8% for the first, 4.32% for the second.

First: C=CCN(c1ccc(C(N)=O)cc1)S(C)(=O)=O
Second: C[C@@H]1CN([C@H](C)CO)C(=O)CCCn2nncc2CO[C@@H]1CN(C)C(=O)OCc1ccccc1
The inhibition of the first is lower: 2.1% for the first, 5.09% for the second.

For C[C@H](CO)N1C[C@H](C)[C@@H](CN(C)C(=O)C2CCCCC2)OCc2cnnn2CCCC1=O, the inhibition was 0.86%.

With CC(C)CCSc1ncnc2c1oc1nc3c(cc12)COC(C)(C)C3 the inhibition was 10.6% (active).
For O=C1N[C@@H](c2ccccc2)COC(=O)[C@H](Cc2ccc(F)cc2)C/C=C\C[C@@H]1CC(=O)N(CCO)Cc1ccccc1, the inhibition was 9.59% (active).
For CCOC(=O)C1CCN(C(=O)c2ccccc2N(C)S(=O)(=O)c2ccccc2)CC1, the inhibition was 12.6% (active).
With Cc1ccc(NC(=S)N(Cc2ccco2)C(C)c2cccs2)cc1 (centres undefined) the inhibition was 9.84% (active).
With C[C@]12c3[nH]c4ccc(Cl)cc4c3CCN1C(=O)[C@@H](CC(=O)NCCCn1ccnc1)C[C@@H]2C(=O)N1CCOCC1 the inhibition was 13.5% (active).
With CCOc1ccc(NC(=O)[C@H](C)NC(=O)C2CC(=O)N(c3ccc(OC)cc3)C2)cc1 (some centres undefined) the inhibition was 9.63% (active).
With C=CCN(c1ccc(Cl)cc1)S(=O)(=O)c1cccc(C(=O)OCC(=O)N(C)C)c1 the inhibition was 14% (active).
In the case of COC(=O)N(C)C[C@@H]1OCc2cnnn2CCCC(=O)N([C@@H](C)CO)C[C@@H]1C, the inhibition is reported as 14.2% (active).
